Test in all cases: yeast three-hybrid, YBZ-1, SC-Leu-His + 0.5 mM 3-AT, 4 days
Holding throughout (settings): tags: N-Gal4 AD-HA kept; label: inside an RPR1-promoter hybrid RNA with tandem MS2 sites; ssRNA

Experiment [1] deals with PUM1 PUF domain R1-RRQ (Homo sapiens, UniProt Q14671 828-1176, S863R). The method in brief:
(§1)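 Repeat regions from input (SC-Leu) and selection (SC-Leu-His + 0.5 mM 3-AT) plates were PCR-amplified and Illumina-sequenced after four days of growth. The cells were strain YBZ-1 with a LexA–MS2 coat fusion and a HIS3 reporter, co-expressing Pumilio-1 PUF domain libraries and matching RNA elements from a centromeric plasmid. The interaction score is the log change in variant frequency from input to selection, taken in log2 with a pseudocount of 1 for absent variants.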

The target of experiment [2] is PUM1 PUF domain R8-FYF (Homo sapiens, UniProt Q14671 828-1176, N1122F;Q1126F). The method in brief: as §1
Experiment [3] addresses PUM1 PUF domain R4-WSS (Homo sapiens, UniProt Q14671 828-1176, N971W;H972S;Q975S). Put shortly:
as §1

Experiment [4] has as its target PUM1 PUF domain R4-ANT (Homo sapiens, UniProt Q14671 828-1176, N971A;H972N;Q975T). Put shortly: as §1
Experiment [5] concerns the target PUM1 PUF domain R5-RRI (Homo sapiens, UniProt Q14671 828-1176, C1007R;Q1011I). The method in brief:
as §1

The target of experiment [6] is PUM1 PUF domain R5-RNL (Homo sapiens, UniProt Q14671 828-1176, C1007R;R1008N;Q1011L). The method in brief: as §1
The target in experiment [7] is PUM1 PUF domain R7-RER (Homo sapiens, UniProt Q14671 828-1176, S1079R;N1080E;E1083R). The method in brief:
as §1

Experiment [8] deals with T1, PUM1 PUF domain R6-IYS (Homo sapiens, UniProt Q14671 828-1176, N1043I;Q1047S).
T1 sequence: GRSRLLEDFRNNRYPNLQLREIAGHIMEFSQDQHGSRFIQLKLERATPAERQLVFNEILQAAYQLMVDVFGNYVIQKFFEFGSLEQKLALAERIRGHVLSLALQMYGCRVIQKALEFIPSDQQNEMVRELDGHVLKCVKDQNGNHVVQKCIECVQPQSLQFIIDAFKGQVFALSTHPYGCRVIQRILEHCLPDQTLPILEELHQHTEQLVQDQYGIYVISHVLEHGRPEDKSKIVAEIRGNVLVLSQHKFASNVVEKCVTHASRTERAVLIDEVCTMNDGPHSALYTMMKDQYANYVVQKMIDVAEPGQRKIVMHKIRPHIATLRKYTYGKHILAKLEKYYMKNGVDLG
Put shortly:
as §1

Experiment [9] concerns the target PUM1 PUF domain R4-CMI (Homo sapiens, UniProt Q14671 828-1176, N971C;H972M;Q975I). Put shortly: as §1
For experiment [10], the target named is PUM1 PUF domain R3-RPK (Homo sapiens, UniProt Q14671 828-1176, C935R;R936P;Q939K). Put shortly:
as §1

Chain of PUM1 PUF domain R5-RRI (Q14671 828-1176 C1007R/Q1011I): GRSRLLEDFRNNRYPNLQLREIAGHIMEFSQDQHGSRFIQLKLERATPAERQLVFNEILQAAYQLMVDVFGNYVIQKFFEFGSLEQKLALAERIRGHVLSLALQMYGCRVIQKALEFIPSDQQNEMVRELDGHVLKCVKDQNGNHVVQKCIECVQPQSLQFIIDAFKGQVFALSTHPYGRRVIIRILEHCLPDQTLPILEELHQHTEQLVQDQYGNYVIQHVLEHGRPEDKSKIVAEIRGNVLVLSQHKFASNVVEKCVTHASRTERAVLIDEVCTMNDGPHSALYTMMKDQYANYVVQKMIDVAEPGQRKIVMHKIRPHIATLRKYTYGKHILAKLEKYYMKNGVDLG
Chain of PUM1 PUF domain R4-WSS (Q14671 828-1176 N971W/H972S/Q975S): as the sequence (Q14671 828-1176 C1007R/Q1011I) above, with N144W, H145S, Q148S, R180C, I184Q counted along it
Chain of PUM1 PUF domain R1-RRQ (Q14671 828-1176 S863R): as the sequence (Q14671 828-1176 C1007R/Q1011I) above, with S36R, R180C, I184Q counted along it

As to “GGCUAGAACUAGUGGAUCCCCCGGCGCCCGGCGGCUCGAGCCCGGGUAAGUGUAAAUCGUCUGCAUGCCGCCGGGCGCCAUGCCUGCAGGUCGACUCUAGAAAACAUG”, the binding signal in [1] was 5.5 log2 enrichment (interaction score).

As for “GGCUAGAACUAGUGGAUCCCCCGGCGCCCGGCGGCUCGAGCCCGGGUAAGCGUAAAUAGUCUGCAUGCCGCCGGGCGCCAUGCCUGCAGGUCGACUCUAGAAAACAUG”, the binding signal in [2] was 2.55 log2 enrichment (interaction score).

Consider “GGCUAGAACUAGUGGAUCCCCCGGCGCCCGGCGGCUCGAGCCCGGGUAAGUGUAUAUAGUCUGCAUGCCGCCGGGCGCCAUGCCUGCAGGUCGACUCUAGAAAACAUG”, for which the binding signal in experiment [3] is 4.4 log2 enrichment (interaction score); in experiment [4] it was 2.52 log2 enrichment (interaction score).

As to “GGCUAGAACUAGUGGAUCCCCCGGCGCCCGGCGGCUCGAGCCCGGGUAAGUGUACAUAGUCUGCAUGCCGCCGGGCGCCAUGCCUGCAGGUCGACUCUAGAAAACAUG”, the binding signal in experiment [3] was 2 log2 enrichment (interaction score).

For “GGCUAGAACUAGUGGAUCCCCCGGCGCCCGGCGGCUCGAGCCCGGGUAAGUGUUAAUAGUCUGCAUGCCGCCGGGCGCCAUGCCUGCAGGUCGACUCUAGAAAACAUG”, the binding signal in experiment [5] is 4.69 log2 enrichment (interaction score); in experiment [6], 3.54 log2 enrichment (interaction score).

With “GGCUAGAACUAGUGGAUCCCCCGGCGCCCGGCGGCUCGAGCCCGGGUAAGUUUAAAUAGUCUGCAUGCCGCCGGGCGCCAUGCCUGCAGGUCGACUCUAGAAAACAUG”, the binding signal in experiment [7] was 4.54 log2 enrichment (interaction score).

Regarding “GGCUAGAACUAGUGGAUCCCCCGGCGCCCGGCGGCUCGAGCCCGGGUAAGUGUCAAUAGUCUGCAUGCCGCCGGGCGCCAUGCCUGCAGGUCGACUCUAGAAAACAUG”, the binding signal in [5] was 3.62 log2 enrichment (interaction score); in experiment [6], 2.83 log2 enrichment (interaction score).

As for “GGCUAGAACUAGUGGAUCCCCCGGCGCCCGGCGGCUCGAGCCCGGGUAAGUGUAAAUGGUCUGCAUGCCGCCGGGCGCCAUGCCUGCAGGUCGACUCUAGAAAACAUG”, the binding signal in experiment [1] was 1.96 log2 enrichment (interaction score).

For “GGCUAGAACUAGUGGAUCCCCCGGCGCCCGGCGGCUCGAGCCCGGGUAAGUGUAAAUUGUCUGCAUGCCGCCGGGCGCCAUGCCUGCAGGUCGACUCUAGAAAACAUG”, in [1], the binding signal is 4.29 log2 enrichment (interaction score).

As to “GGCUAGAACUAGUGGAUCCCCCGGCGCCCGGCGGCUCGAGCCCGGGUAAGUGUAAAUAGUCUGCAUGCCGCCGGGCGCCAUGCCUGCAGGUCGACUCUAGAAAACAUG”, the binding signal in [8] is 2.42 log2 enrichment (interaction score); in experiment [3], 2.27 log2 enrichment (interaction score); in experiment [5], 2.01 log2 enrichment (interaction score); in experiment [9], 2.77 log2 enrichment (interaction score).

Regarding “GGCUAGAACUAGUGGAUCCCCCGGCGCCCGGCGGCUCGAGCCCGGGUAAGUGUAAUUAGUCUGCAUGCCGCCGGGCGCCAUGCCUGCAGGUCGACUCUAGAAAACAUG”, in [10], the binding signal is 4.23 log2 enrichment (interaction score).

The values are drawn from PMC8384837, “Expanding the binding specificity for RNA recognition by a PUF domain”.
